# PubChem BioAssay
# Results filed as inconclusive are left out. Active and inactive are the calls of the source. Rule as the data show it, unless noted: active = inhibition above about 80%; inactive = the rest.
# What was measured:
# [1] = growth inhibition of DIPG glioma cells, dose response, cell-based, SU-DIPG-XVII, MIPE5.0, CellTiter-Glo, qHTS (AID 1347060; cut-off not given, nearly all actives have AC50 up to about 26 µM); settings: SU-DIPG-XVII viability, CellTiter-Glo ATP luminescence
# [2] = growth inhibition of DIPG glioma cells, dose response, cell-based, SU-DIPG-XIII, MIPE4.0, CellTiter-Glo, qHTS (AID 1347061; cut-off not given, nearly all actives have AC50 up to about 37 µM;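 also: cells exposed to compound for 48 hours before readout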); settings: SU-DIPG-XIII viability, CellTiter-Glo ATP luminescence
# [3] = growth inhibition of DIPG glioma cells, dose response, cell-based, JHH-DIPG-1, MIPE4.0, CellTiter-Glo, qHTS (AID 1347062; cut-off not given, nearly all actives have AC50 up to about 27 µM); settings: JHH-DIPG-1 viability, CellTiter-Glo ATP luminescence
# [4] = growth inhibition of DIPG glioma cells, dose response, cell-based, SU-DIPG-IV, MIPE4.0, CellTiter-Glo, qHTS (AID 1347063; cut-off not given, nearly all actives have AC50 up to about 30 µM;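 also: compound exposure lasted 48 hours before the viability readout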); settings: SU-DIPG-IV viability, CellTiter-Glo ATP luminescence
# [5] = growth inhibition of DIPG glioma cells, dose response, cell-based, SU-DIPG-XIII, MIPE5.0, CellTiter-Glo, qHTS (AID 1347064; cut-off not given, nearly all actives have AC50 up to about 23 µM); settings: SU-DIPG-XIII viability, CellTiter-Glo ATP luminescence
# [6] = SU-DIPG-VI glioma cell viability, MIPE4.0 library, CellTiter-Glo luminescence, qHTS (AID 1347066; cut-off not given, nearly all actives have AC50 up to about 30 µM;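 also: cells exposed to compound for 48 hours before readout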); settings: CellTiter-Glo ATP luminescence
# [7] = JHH-DIPG-1 glioma cell viability, MIPE5.0 library, CellTiter-Glo luminescence, qHTS (AID 1347067; cut-off not given, nearly all actives have AC50 up to about 26 µM;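 also: cells exposed to compound for 48 hours before readout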); settings: JHH-DIPG-1 glioma viability, CellTiter-Glo ATP luminescence
# [8] = SU-DIPG-XXV glioma cell viability, MIPE5.0 library, qHTS (AID 1347068; cut-off not given, nearly all actives have IC50 up to about 30 µM)
# [9] = LFS_MB_P medulloblastoma growth inhibition, cell-based, chromothripsis tumors, cisplatin or BGB combos (AID 1671449); settings: LFS_MB_P medulloblastoma cells;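 also: cells exposed for 96 hours; 0% = vehicle DMSO and 100% = killing by high DMSO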
# [10] = HDN33 neuroblastoma growth inhibition, cell-based, chromothripsis tumors, cisplatin or BGB combos (AID 1671450); settings: HDN33 neuroblastoma cells, stronger effect = higher value;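 also: cells exposed to compound for four days; 0% = vehicle DMSO and 100% = cell killing by high DMSO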
# [11] = ICB984 medulloblastoma cell growth inhibition, synergistic combos for chromothripsis tumors, cisplatin or BGB combos (AID 1671451; call rule not given here;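 also: cells exposed for 96 hours before readout; 0% = vehicle DMSO and 100% = killing by high DMSO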); settings: ICB984 medulloblastoma cells, drug combinations, stronger effect = higher value
# [12] = LFS_MB_1R medulloblastoma cell growth inhibition, synergistic combos for chromothripsis tumors, cisplatin or BGB combos (AID 1671452); settings: LFS_MB_1R medulloblastoma cells, stronger effect = higher value;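 also: cells exposed for 96 hours before readout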
# [13] = HTB85 osteosarcoma cell growth inhibition, synergistic combos for chromothripsis tumors, BGB or cisplatin IC20 combos (AID 1671453); settings: HTB85 osteosarcoma cells, drug combinations, stronger effect = higher value;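 also: cells exposed for 96 hours before readout; 0% = vehicle DMSO and 100% = high DMSO killing control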
# [14] = CRL2098 osteosarcoma cell growth inhibition, synergistic combos for chromothripsis tumors, BGB or cisplatin IC20 combos (AID 1671454); settings: CRL2098 osteosarcoma cells, drug combinations, stronger effect = higher value;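 also: cells exposed for 96 h before readout; 0% = vehicle DMSO and 100% = killing by high DMSO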
# [15] = HD-MB03 medulloblastoma cell growth inhibition, synergistic combos for chromothripsis tumors, BGB or cisplatin IC20 combos (AID 1671455; in the data active = inhibition above about 83%;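 also: 0% = vehicle DMSO and 100% = high DMSO as cytotoxic control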); settings: HD-MB03 medulloblastoma cells, stronger effect = higher value
# [16] = UWB1.289 ovarian carcinoma cell growth inhibition, synergistic combos for chromothripsis tumors, BGB or cisplatin combos (AID 1671456); settings: UWB1.289 ovarian carcinoma cells, stronger effect = higher value;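 also: cells exposed to compound for four days; 0% = vehicle DMSO and 100% = killing by high DMSO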
# [17] = LFS_MB_2R medulloblastoma cell growth inhibition, synergistic combos for chromothripsis tumors, cisplatin combos (AID 1671457); settings: LFS_MB_2R medulloblastoma cells, stronger effect = higher value;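 also: cells exposed to compound for four days before readout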
# [18] = MDA-MB-436 breast carcinoma cell growth inhibition, synergistic combos for chromothripsis tumors, BGB or cisplatin combos (AID 1671458; call rule not given here;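 also: cells exposed for 96 hours; 0% = vehicle DMSO and 100% = killing by high DMSO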); settings: MDA-MB-436 breast carcinoma growth inhibition, drug combinations, stronger effect = higher value
# [19] = UWB1.289_BRCA1 ovarian cancer growth, cell-based, BGB or cisplatin combinations (AID 1671459); settings: UWB1.289 BRCA1 ovarian carcinoma, drug combinations, stronger effect = higher value
# [20] = human astrocyte viability loss, single and combined drugs, cytotoxicity control for chromothriptic childhood tumor combination screen, cell-based, BGB or cisplatin IC20 combos (AID 1671460); settings: Human astrocytes, drug combinations, stronger effect = higher value;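 also: cells exposed to compounds for 96 hours before viability readout; 0% = vehicle and 100% = killing control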
# [21] = growth inhibition of BT084 medulloblastoma cells, cell-based, ICGC_MB145, cisplatin and BGB IC40 combos (AID 1671461); settings: drug combinations, stronger effect = higher value;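 also: cells exposed to drugs for 96 hours; 0% = vehicle DMSO and 100% = high DMSO full killing control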
# [22] = growth inhibition of RCMB18 medulloblastoma cells, cell-based, cisplatin and BGB IC40 combos (AID 1671462); settings: stronger effect = higher value;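 also: cells exposed to compound for four days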
# [23] = growth inhibition of CRL1545 osteosarcoma cells, cell-based, cisplatin and BGB IC20 combos (AID 1671464); settings: stronger effect = higher value;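 also: cells exposed to compound for 96 hours before readout; 0% = vehicle DMSO and 100% = high DMSO killing control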
# [24] = measured here: combination with BGB IC40, at 0.05 µM
# [25] = measured here: with BGB IC20 combination, at 0.5 µM
# [26] = measured here: with cisplatin IC20 combination, at 0.5 µM
# [27] = measured here: combination with cisplatin, at 0.5 µM
# [28] = measured here: combination with cisplatin, at 5 µM
smiles,measurement,setting,value
CN(C)NC(=O)CCC(=O)O,outcome,[1],inactive
same,outcome,[2],inactive
same,outcome,[3],inactive
same,outcome,[4],inactive
same,outcome,[5],inactive
same,outcome,[6],inactive
same,outcome,[7],inactive
same,outcome,[8],inactive
same,inhibition,"[9]; at 0.5 µM, stronger effect = higher value",-0.95% (inactive)
same,inhibition,"[9]; measured here: combination with BGB IC20, at 0.005 µM",-31%
same,inhibition,"[9]; measured here: combination with BGB IC40, at 0.005 µM",-30.2%
same,inhibition,[9]; [24],-24.7%
same,inhibition,"[9]; measured here: combination with cisplatin, at 0.5 µM, stronger effect = higher value",2.21%
same,inhibition,"[9]; measured here: combination with cisplatin, at 5 µM, stronger effect = higher value",-34.9%
same,inhibition,"[10]; BGB combo, at 5 µM",-23.5%
same,inhibition,[10]; at 0.5 µM,-21.4% (inactive)
same,inhibition,"[10]; cisplatin combo, at 5 µM",-14%
same,inhibition,[10]; [25],-37.1%
same,inhibition,[10]; [26],-10.8%
same,inhibition,"[10]; single agent, at 5 µM",-11.1%
same,inhibition,"[11]; BGB IC20 combo, at 0.005 µM",-38.4%
same,inhibition,"[11]; BGB IC40 combo, at 0.005 µM",-26.9%
same,inhibition,"[11]; BGB IC40 combo, at 0.05 µM",-23.3%
same,inhibition,[11]; at 0.5 µM,-22.7% (inactive)
same,inhibition,"[11]; cisplatin combo, at 0.05 µM",-27.8%
same,inhibition,"[11]; cisplatin combo, at 0.5 µM",-26.2%
same,inhibition,"[11]; cisplatin combo, at 5 µM",-3.89%
same,inhibition,"[11]; measured here: 5 uM single agent, at 5 µM",-1.92%
same,inhibition,[12]; at 0.5 µM,-2.69% (inactive)
same,inhibition,[12]; [24],-23.8%
same,inhibition,[12]; [27],18.7%
same,inhibition,[12]; [28],-7.99%
same,inhibition,[13]; at 0.5 µM,-8.01% (inactive)
same,inhibition,"[13]; measured here: with BGB IC20, at 0.5 µM",-17.1%
same,inhibition,"[13]; measured here: with BGB IC20, at 5 µM",-18.2%
same,inhibition,"[13]; measured here: with cisplatin IC20, at 0.5 µM",10.6%
same,inhibition,"[13]; measured here: with cisplatin IC20, at 5 µM",-1.55%
same,inhibition,"[13]; single agent, at 5 µM",-16.5%
same,inhibition,[14]; at 0.5 µM,-47.3% (inactive)
same,inhibition,"[14]; measured here: combination with BGB at IC20, at 0.5 µM",-35.5%
same,inhibition,"[14]; measured here: combination with cisplatin at IC20, at 0.5 µM",-70.4%
same,inhibition,[15]; at 0.5 µM,-8.93% (inactive)
same,inhibition,"[15]; measured here: combo with BGB at IC20, at 0.5 µM",-16.7%
same,inhibition,"[15]; measured here: combo with cisplatin at IC20, at 0.5 µM",-5.27%
same,inhibition,[16]; at 0.5 µM,-6.42% (inactive)
same,inhibition,"[16]; measured here: inhibition with BGB combination, at 0.05 µM",-16.9%
same,inhibition,"[16]; measured here: inhibition with cisplatin combination, at 0.05 µM",-15.9%
same,inhibition,[17]; at 0.5 µM,-22.3% (inactive)
same,inhibition,[17]; [27],-20.6%
same,inhibition,[17]; [28],-15.1%
same,inhibition,[18]; at 0.5 µM,-23% (inactive)
same,inhibition,"[18]; measured here: BGB combination, at 0.5 µM",-22.6%
same,inhibition,"[18]; measured here: BGB combination, at 5 µM",-35.6%
same,inhibition,"[18]; measured here: cisplatin combination, at 0.5 µM",-26.7%
same,inhibition,"[18]; measured here: cisplatin combination, at 5 µM",-43.4%
same,inhibition,"[19]; BGB combination, concentration series, at 5 µM",-16%
same,inhibition,[19]; at 0.5 µM,-15.1% (inactive)
same,inhibition,"[19]; cisplatin combination, concentration series, at 5 µM",-31.4%
same,inhibition,[20]; at 0.5 µM,-16.7% (inactive)
same,inhibition,"[20]; measured here: combo with BGB IC20, at 0.5 µM",-24.5%
same,inhibition,"[20]; measured here: combo with cisplatin IC20, at 0.5 µM",-4.55%
same,inhibition,[21]; at 0.5 µM,-3.48% (inactive)
same,inhibition,"[21]; cisplatin combination, at 0.5 µM",-21.4%
same,inhibition,"[21]; cisplatin combination, at 5 µM",-13.9%
same,inhibition,"[21]; measured here: BGB IC40 combination 0.05 uM, at 0.05 µM",-20.2%
same,inhibition,"[21]; single agent, at 5 µM",-16.7%
same,inhibition,[22]; at 0.5 µM,-11.5% (inactive)
same,inhibition,"[22]; cisplatin combo, at 5 µM",1.98%
same,inhibition,"[22]; measured here: BGB IC40 combination, at 0.05 µM",-3.93%
same,inhibition,[22]; [27],15.6%
same,inhibition,"[22]; single agent, at 5 µM",-10.2%
same,inhibition,[23]; at 0.5 µM,-22.5% (inactive)
same,inhibition,[23]; [25],-20%
same,inhibition,[23]; [26],-25.8%
same,inhibition,"[23]; single agent, at 0.05 µM",-6.7%
same,inhibition,"[23]; single agent, at 5 µM",-28%
